# In PubChem BioAssay AID1494156 (National Center for Advancing Translational Sciences (NCATS), 2020):
# Results filed as inconclusive are left out. Values without a mark were called inactive. Active and inactive are the calls of the source. Calls come from the whole dose curve.
# Assay: VSV-G qHTS counterscreen for inhibitors of MERS-S pseudo-typed particle cell entry
# Conditions: VSV-G pseudotyped particle cell entry, luciferase counterscreen; series mostly up to 57.1 µM
Compound,Potency,"activity, negative = inhibition"
Cc1oncc1C(=O)Nc1ccc(C(F)(F)F)cc1,inactive,–
Cc1c(N)nc(C(CC(N)=O)NCC(N)C(N)=O)nc1C(=O)NC(C(=O)NC(C)C(O)C(C)C(=O)NC(C(=O)NCCc1nc(-c2nc(C(=O)NCCCN[C@@H](C)c3ccccc3)cs2)cs1)C(C)O)C(O[C@@H]1O[C@@H](CO)[C@@H](O)[C@H](O)[C@@H]1O[C@H]1O[C@H](CO)[C@@H](O)[C@H](OC(N)=O)[C@@H]1O)c1cnc[nH]1 (stereo not given in full),0.764 µM (active),–
C/C=C(/C)C(=O)O[C@H]1C(C)=CC23C(=O)C(C=C(CO)[C@@H](O)[C@]12O)[C@H]1[C@@H](C[C@H]3C)C1(C)C (stereo not given in full),inactive,–
CO[C@@]12[C@H](COC(N)=O)C3=C(C(=O)C(C)=C(N)C3=O)N1C[C@@H]1N[C@@H]12,0.857 µM (active),–
O=C(Nc1ccc(Cl)cc1)Nc1ccc(Cl)c(C(F)(F)F)c1,10.8 µM (active),–
NCCNc1ccc(NCCN)c2c1C(=O)c1ccncc1C2=O,21.5 µM (active),–
COc1cccc2c1C(=O)c1c(O)c3c(c(O)c1C2=O)C[C@@](O)(C(=O)CO)C[C@@H]3O[C@H]1C[C@H](N)[C@H](OC2CCCCO2)[C@H](C)O1 (stereo not given in full),inactive,–
C=CC(=O)Nc1cc(Nc2nccc(-c3cn(C)c4ccccc34)n2)c(OC)cc1N(C)CCN(C)C,30.4 µM (active),–
COc1ccc2cc3[n+](cc2c1OC)CCc1cc2c(cc1-3)OCO2,8.57 µM (active),–
CC(CN(C)C)CN1c2ccccc2CCc2ccccc21 (stereo not given),inactive,–
CC(=O)OCC1=C(C(=O)O)N2C(=O)[C@@H](NC(=O)Cc3cccs3)[C@H]2SC1,inactive,–
C[C@@H](c1nc(-c2ccc(C#N)cc2)cs1)[C@](O)(Cn1cncn1)c1cc(F)ccc1F,2.15 µM (active),–
CCN(CC)CCNC(=O)c1c(C)[nH]c(/C=C2\C(=O)Nc3ccc(F)cc32)c1C,7.64 µM (active),–
COc1cccc2c1C(=O)c1c(O)c3c(c(O)c1C2=O)C[C@@](O)(C(C)=O)C[C@@H]3O[C@H]1C[C@H](N)[C@H](O)[C@H](C)O1,1.92 µM (active),–
CC[C@H](C)C(=O)O[C@H]1C[C@@H](C)C=C2C=C[C@H](C)[C@H](CC[C@@H]3C[C@@H](O)CC(=O)O3)[C@H]21,inactive,–
CC[C@@]1(O)C(=O)OCc2c1cc1n(c2=O)Cc2c-1nc1ccccc1c2/C=N/OC(C)(C)C,0.0108 µM (active),–
CC(C)C(=O)Oc1ccc(CO)cc1[C@H](CCN(C(C)C)C(C)C)c1ccccc1,21.5 µM (active),–
CC(C)OC(=O)OCOP(=O)(CO[C@H](C)Cn1cnc2c(N)ncnc21)OCOC(=O)OC(C)C,0.0192 µM (active),–
O=c1[nH]c(=O)n([C@H]2C[C@H](O)[C@@H](CO)O2)cc1C(F)(F)F,2.41 µM (active),–
CN(C)[C@@H](CCOc1cccc2ccccc12)c1ccccc1,21.5 µM (active),–

Compound,Potency,"activity, negative = inhibition"
Cc1nn(C)c2c1C(c1ccccc1F)=NCC(=O)N2C,6.07 µM (active),–
COC(=O)C1=C(C)NC(C)=C(C(=O)OCC(C)C)C1c1ccccc1[N+](=O)[O-] (stereo not given),17.1 µM (active),–
CC(=O)N1CCN(c2ccc(OC[C@H]3CO[C@](Cn4ccnc4)(c4ccc(Cl)cc4Cl)O3)cc2)CC1,7.64 µM (active),–
C[C@@H]1CCO[C@H]2Cn3cc(C(=O)NCc4ccc(F)cc4F)c(=O)c(O)c3C(=O)N12,0.0015 µM (active),–
CCc1c2c(nc3ccc(OC(=O)N4CCC(N5CCCCC5)CC4)cc13)-c1cc3c(c(=O)n1C2)COC(=O)[C@]3(O)CC,10.8 µM (active),–
CCCCCCCCCCCCCC[n+]1ccc(C)cc1,1.71 µM (active),–
O=C1c2c(O)ccc(O)c2C(=O)c2c(NCCNCCO)ccc(NCCNCCO)c21,0.541 µM (active),–
CC(=O)Oc1ccccc1C(=O)Nc1ncc([N+](=O)[O-])s1,10.8 µM (active),–
COc1cc(NS(C)(=O)=O)ccc1Nc1c2ccccc2nc2ccccc12,0.764 µM (active),–
C=C(C)[C@H]1Cc2c(ccc3c2O[C@@H]2COc4cc(OC)c(OC)cc4[C@@H]2C3=O)O1,0.0108 µM (active),–
COc1c(OCCCN2CCOCC2)ccc2c3n(c(=NC(=O)c4cnc(N)nc4)nc12)CCN3,–,-8.49% [at 11.2 µM]
CC(C)(C)c1ccc(C(=O)CCCN2CCC(OC(c3ccccc3)c3ccccc3)CC2)cc1,8.57 µM (active),–
Cc1ccc(NC(=O)c2ccc(CN3CCN(C)CC3)cc2)cc1Nc1nccc(-c2cccnc2)n1,17.1 µM (active),–
CC(C)(C)C(=O)OCOP(=O)(COCCn1cnc2c(N)ncnc21)OCOC(=O)C(C)(C)C,0.0429 µM (active),–
CCCCN=C(N)N=C(N)N,inactive,–
CN1CCCCC1CCN1c2ccccc2Sc2ccc(S(C)=O)cc21 (stereo not given),27.1 µM (active),–
Cc1nnc2n1-c1sc(CCc3ccc(CC(C)C)cc3)cc1C(c1ccccc1Cl)=NC2C (stereo not given),24.1 µM (active),–
CCCCCCCCCCCC[n+]1ccc2ccccc2c1,1.52 µM (active),–
O=C(O)c1cc(O)c2c(c1)[C@H]([C@H]1c3cc(C(=O)O)cc(O)c3C(=O)c3c(O[C@@H]4O[C@H](CO)[C@@H](O)[C@H](O)[C@H]4O)cccc31)c1cccc(O[C@@H]3O[C@H](CO)[C@@H](O)[C@H](O)[C@H]3O)c1C2=O,7.44 µM (active),–
CN(C)CC/C=C1\c2ccccc2Sc2ccc(Cl)cc21,8.57 µM (active),–
